Results as given in PubChem BioAssay.
Potency and affinity values are given separately. The source made the active and inactive calls. The limit is not given here; nearly all actives have IC50 up to about 0.98 µM.

Target: Calcium-dependent protein kinase 1 (Plasmodium falciparum (isolate 3D7)) (UniProt P62344)
Assay: PfCDPK1 kinase inhibitors, biochemical, TCAMS library (AID 1159585);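 also: inhibitors leave more ATP so luminescence rises with inhibition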
Settings: recombinant PfCDPK1, Kinase-Glo ATP depletion luminescence

Calcium-dependent protein kinase 1 (Plasmodium falciparum (isolate 3D7)), sequence (P62344 whole entry, looked up): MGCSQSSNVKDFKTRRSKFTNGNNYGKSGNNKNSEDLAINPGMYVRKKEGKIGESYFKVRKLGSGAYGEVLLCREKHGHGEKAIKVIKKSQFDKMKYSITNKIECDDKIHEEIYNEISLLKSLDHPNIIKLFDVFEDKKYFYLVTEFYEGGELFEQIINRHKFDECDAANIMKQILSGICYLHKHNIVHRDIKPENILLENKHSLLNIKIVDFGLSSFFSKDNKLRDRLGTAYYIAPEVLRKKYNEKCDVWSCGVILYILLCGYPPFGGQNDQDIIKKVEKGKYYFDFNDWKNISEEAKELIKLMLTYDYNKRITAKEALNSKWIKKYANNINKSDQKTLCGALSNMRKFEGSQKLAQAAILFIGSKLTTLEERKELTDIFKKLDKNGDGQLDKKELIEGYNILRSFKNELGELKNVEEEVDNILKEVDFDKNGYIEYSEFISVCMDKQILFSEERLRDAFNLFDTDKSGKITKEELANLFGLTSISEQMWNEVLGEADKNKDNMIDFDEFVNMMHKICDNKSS

outcome, inactive:
O=C(Cc1ccc(Nc2nccc(Nc3cccc4[nH]ncc34)n2)cc1)Nc1ccc(C(F)(F)F)cc1
Cc1ccc(S(=O)(=O)Nc2ccc(Nc3nccc(Nc4cccc5[nH]ncc45)n3)cc2)cc1
CCN(CC)CCNc1nccc(N(C)c2ccc(NC(=O)Nc3cc(C(F)(F)F)ccc3F)cc2)n1
N#Cc1cnc(Nc2ccc(Oc3ccccc3)cc2)nc1Nc1cccc(S(N)(=O)=O)c1
CN(c1ccc(NC(=O)Nc2cc(C(C)(C)C)on2)cc1)c1ccnc(NCCN2CCOCC2)n1
O=C(O)c1cccnc1Sc1ccc(Cl)cc1
C#CCNC(=O)c1ccc(-c2ccnc(Nc3cccc(CCCN4CCOCC4)c3)n2)s1
C(=N\Nc1nccc2sc(-c3ccccc3)cc12)/c1cccnc1
CC(=O)c1ccc(NC(=O)Nc2ccc(N(C)c3ccnc(Nc4cccc(CS(C)(=O)=O)c4)n3)cc2)cc1
COc1c(CN2CCOCC2)cccc1-c1cc2c(-c3ccc(C(=O)O)c(C(C)C)c3)ccnc2[nH]1
CN(C)CC(O)COc1ccc(Nc2ncc([N+](=O)[O-])c(Nc3ccccc3O)n2)cc1 (stereo not given)
CS(=O)(=O)Cc1cccc(Nc2ncc(Cl)c(Nc3cccnc3C(N)=O)n2)c1
CCN(CC)CCCNc1nccc(N(C)c2ccc(NC(=O)Nc3cc(C(F)(F)F)ccc3F)cc2)n1
Cn1nc(-c2ccc(NC(=O)Nc3ccc4ccccc4c3)c(F)c2)c2cnc(NCCN3CCOCC3)nc21
CN1CCC(NC(=O)c2cccc(Nc3cc(Nc4cccc(Br)c4)ncn3)c2)CC1
Cn1cnc2c(Nc3ccncc3)nc(-c3ccc4c(c3)OCO4)nc21
CS(=O)(=O)Cc1ccc(Nc2ncc(Cl)c(Nc3cccnc3C(N)=O)n2)cc1
Nc1ncc(-c2cccc(F)c2)cc1-c1nc2ccc(F)cc2[nH]1
CN(c1ccc(NC(=O)Nc2cccc(Cl)c2)cc1)c1ccnc(N)n1
CC(=O)Nc1nc(C)c(-c2csc(Nc3ccc(Cl)cc3)n2)s1
COc1c(CN2CCCC2)cccc1-c1cc2c(-c3ccc(C(=O)O)c(C(C)C)c3)ccnc2[nH]1
NS(=O)(=O)c1cccc(Nc2nccc(-c3cnn4ncccc34)n2)c1
CN(c1ccc2c(c1)nc(NCc1ccccc1)n2C)c1ccnc(Nc2ccc(CS(C)(=O)=O)cc2)n1
Cc1ccc(Nc2nc3cc(Nc4ccnc(Nc5cccc(CS(C)(=O)=O)c5)n4)ccc3o2)cc1
N=C(N)c1ccc(Nc2nccc(Nc3nc(-c4ccccc4)cs3)n2)cc1
N=C(N)c1ccc(Nc2nc(Nc3ccc(-c4ccccc4)cc3)ncc2[N+](=O)[O-])cc1
CN(c1ccc(NC(=O)Nc2cc(C(F)(F)F)ccc2F)cc1)c1ccnc(NCCN2CCOCC2)n1
Cc1cc(Nc2nc(Nc3cccc(Cl)c3)nc3ccccc23)n[nH]1
COc1cccc(-n2ncc3c(N/N=C/c4ccc(CN(C)CCN(C)C)cc4)ncnc32)c1
CN(c1ccc2c(c1)nc(NCc1ccc(F)cc1)n2C)c1ccnc(Nc2ccc(CS(C)(=O)=O)cc2)n1
